Consider ten compounds from PubChem BioAssay.

A short description of assay [1]: inhibitors of TNFa-induced NFkB p65 translocation, primary screen, imaging, HUVEC, MLSMR starter and 10KST1 sets (AID 438;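 active means inhibition above 20% together with a positive visual image hit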;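 further: compound added about 3h40 before a 20 min TNFalpha stimulation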;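 on inhibition: signal is the nuclear over cytoplasmic p65 intensity ratio per well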). Conditions: HUVEC TNFa-induced p65 nuclear translocation; cell count: measured here: nuclei count (cytotoxicity indicator), at 2.08 µM unless noted; inhibition: at 2 µM, stronger effect = higher value unless noted.
A short description of assay [2]: inhibitors of mutant huntingtin aggregation, primary screen, imaging, exon1htt(103Q)mCFP cells, high-content imaging (AID 483;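 active means visual image review flags a hit and inhibition of aggregation exceeds 20%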;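 further: compound exposure lasted 3 days before fixation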;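 on nuclei count: percent of the per-plate median nuclei count of sample wells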). Conditions: exon1htt(103Q)mCFP cell line, aggregate imaging, at 2 µM; inhibition of aggregation: stronger effect = higher value; nuclei count: measured here: cell count, toxicity.
Assay [3] can be described thus: inhibitors of E-selectin induction by TNFa, primary screen, imaging, HUVEC, immunofluorescence, MLSMR starter and 10KST1 sets (AID 487).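 On inhibition: signal is fraction of cell area covered by stained E-selectin grains.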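 On nuclei count: 100% = median nuclei count of all wells on the same plate.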 Conditions: HUVEC TNFalpha-induced E-selectin immunofluorescence imaging, at 2 µM; inhibition: stronger effect = higher value; nuclei count: measured here: cell number, toxicity.
Assay [4] has as its target Voltage-gated potassium channel subunit beta-2 (Rattus norvegicus) (UniProt P62483). The experiment in a line: KvBeta enzyme negative modulators, primary screen, biochemical, NADPH fluorescence (AID 622;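 active means fluorescence slope higher than the sample average by over 3 SD, cut at about -0.22 in these data, passing the limit was not always enough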;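 further: slope of raw intensity against log time taken from 70 to 1610 s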). Conditions: recombinant KvBeta, 4-cyanobenzaldehyde reduction, at 10 µM, stronger effect = higher value.
For assay [5] the target is unchanged. The experiment in a line: KvBeta positive modulators, primary screen, biochemical, NADPH fluorescence (AID 623;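 active means NADPH fluorescence slope more negative than the mean of all samples by about 3 SD, 99.7% confidence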;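 further: fluorescence intensity change per second fitted from 20 to 320 s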). Conditions: Recombinant KvBeta, NADPH fluorescence decrease slope, 10 min; at 10 µM; stronger effect = lower value.
The target in assay [6] is Alpha-2C adrenergic receptor (Homo sapiens) (UniProt P18825). Nature of the assay: modulators of alpha2C/GIRK thallium flux, primary screen, cell-based, HEK293 alpha2C/GIRK1/2 (AID 624;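 active means fluorescence slope after compound addition differing from the mean of all screened samples at 99.7% confidence, in either direction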;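 further: slope of fluorescence ratio to pre-addition baseline per second over 15 to 24 s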). Conditions: thallium flux BTC fluorescence, at 10 µM, actives lie on both sides.
Assay [7] can be described thus: inhibitors of Sendai virus-induced IRF3 signaling, primary screen, TLR/RLR signaling modifier project, cell-based, Sendai virus stimulus, luciferase, 10K MLSCN set (AID 602276;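 active means inhibition at or above 50% at 10 µM; inactive means inhibition below 50%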;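 further: firefly luciferase from ISG56 promoter only with Renilla not read in this screen; 0% = Sendai virus plus DMSO and 100% = medium plus DMSO without virus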). The following applies: HEK293 RL24 IRF3 luciferase reporter, at 10 µM, stronger effect = higher value.
A short description of assay [8]: inhibitors of poly I:C-induced TLR3 signaling, primary screen, cell-based, poly I:C stimulus, luciferase, 10K MLSCN set (AID 602277;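 active means inhibition of the reporter signal at or above 50%; inactive means inhibition below 50%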). The following applies: HEK293-TLR3 RL24 IRF3 luciferase reporter, at 10 µM, stronger effect = higher value.

The structures appear in SMILES notation. The source made the active and inactive calls.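 How the source made its calls, unless noted: active means visually confirmed hit in the image check and inhibition above 20%; inconclusive means visually confirmed hit but inhibition not above 20%; inactive means no visual hit in the image check.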

Chain of Alpha-2C adrenergic receptor (Homo sapiens) (P18825 whole entry, looked up): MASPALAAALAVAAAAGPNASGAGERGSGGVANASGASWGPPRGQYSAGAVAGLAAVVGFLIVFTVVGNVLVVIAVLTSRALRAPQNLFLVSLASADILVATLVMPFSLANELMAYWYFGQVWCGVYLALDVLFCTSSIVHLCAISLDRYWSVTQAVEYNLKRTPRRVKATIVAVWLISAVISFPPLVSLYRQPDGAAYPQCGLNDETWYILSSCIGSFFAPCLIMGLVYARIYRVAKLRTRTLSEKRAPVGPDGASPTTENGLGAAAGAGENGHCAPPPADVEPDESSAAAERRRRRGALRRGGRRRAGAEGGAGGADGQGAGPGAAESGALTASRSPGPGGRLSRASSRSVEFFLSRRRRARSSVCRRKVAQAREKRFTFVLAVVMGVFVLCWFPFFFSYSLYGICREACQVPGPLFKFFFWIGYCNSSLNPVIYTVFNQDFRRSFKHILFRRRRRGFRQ
Chain of Voltage-gated potassium channel subunit beta-2 (Rattus norvegicus) (P62483 whole entry, looked up): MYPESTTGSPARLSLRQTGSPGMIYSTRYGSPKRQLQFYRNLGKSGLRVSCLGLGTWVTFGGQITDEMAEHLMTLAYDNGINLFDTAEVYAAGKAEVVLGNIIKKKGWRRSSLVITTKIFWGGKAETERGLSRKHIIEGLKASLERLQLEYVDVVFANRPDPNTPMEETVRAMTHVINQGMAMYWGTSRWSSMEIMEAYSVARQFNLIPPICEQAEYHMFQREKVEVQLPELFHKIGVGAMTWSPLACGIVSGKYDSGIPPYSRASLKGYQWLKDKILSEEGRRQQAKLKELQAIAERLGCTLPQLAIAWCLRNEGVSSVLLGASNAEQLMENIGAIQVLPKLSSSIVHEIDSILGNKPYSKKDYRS

For the compound `COc1ccc(CN2CCN(C(=O)Cc3ccccc3)CC2)c(OC)c1`, the cell count in assay [1] was determined as 402. Also, the inhibition (usually the relative decrease from the control value, in per cent) in assay [1] is 2.1% (inactive); in assay [3], -13.2% (inactive); in assay [7] it was 15.3% (inactive); in assay [8], 25.6% (inactive). The inhibition of aggregation in assay [2] was 8% (inactive). The nuclei count came to 94% in assay [2] and 114% in assay [3]. The fluorescence slope in assay [4] is -0.6 (inactive). For the same compound, in assay [5], the NADPH fluorescence slope was 1.9e-05 (inactive). Moreover, the slope in assay [6] was 0.00526 (inactive).
Regarding `O=c1c2ccccc2nc(CSc2ncnc3nc[nH]c23)n1-c1ccccc1`, the cell count in assay [1] came out at 546. Further, the inhibition in assay [1] is 2.3% (inactive); in assay [3], -123% (inactive); in assay [7], -0.567% (inactive); in assay [8], 13.7% (inactive). In addition, the inhibition of aggregation in assay [2] is 2.9% (inactive). For the same compound, the figures for the nuclei count in assay [2] and in assay [3] were 106% and 103%, respectively. In addition, the fluorescence slope in assay [4] is -0.492 (inactive). For the same compound, the NADPH fluorescence slope in assay [5] was -9.1e-05 (inactive). Also, in assay [6], the slope is 0.00489 (inactive).
As to `CN(C)CCc1nc2ccccc2c(=O)n1-c1ccccc1`, the cell count in assay [1] came to 241. Also, the inhibition in assay [1] was -2.3% (inactive); in assay [3], -21% (inactive); in assay [7], -20.1% (inactive); in assay [8], -35% (inactive). In addition, in assay [2], the inhibition of aggregation was 16.8% (inactive). Besides, the nuclei count was determined as 96.8% in assay [2] and 124% in assay [3]. The fluorescence slope in assay [4] was -0.495 (inactive). The NADPH fluorescence slope in assay [5] was -5e-05 (inactive). Further, the slope in assay [6] is 0.00675 (inactive).
In assay [1], `Nc1ccnn1C1CCNCC1` yielded a cell count of 285. The inhibition in assay [1] is 2.4% (inactive); in assay [3], -43.8% (inactive); in assay [7], 5.24% (inactive); in assay [8] it was 17.3% (inactive). Besides, the inhibition of aggregation in assay [2] was 6.2% (inactive). The nuclei count in assay [2] was determined as 99.6%; in assay [3], 127%. In addition, the fluorescence slope in assay [4] was -0.541 (inactive). In addition, in assay [5], the NADPH fluorescence slope is 2.9e-05 (inactive). Moreover, the slope in assay [6] was 0.00512 (inactive).
Compound `COC(=O)CC1(Cc2ccccc2)C(=O)NC(=O)NC1=O` displayed a cell count in assay [1] of 641. Also, the inhibition in assay [1] is -6.3% (inactive); in assay [3], -73.6% (inactive); in assay [7], 17.2% (inactive); in assay [8] it was 21.5% (inactive). Also, in assay [2], the inhibition of aggregation is 12.4% (inactive). The nuclei count in assay [2] is 78%; in assay [3], 140%. Besides, in assay [4], the fluorescence slope was -0.579 (inactive). Moreover, the NADPH fluorescence slope in assay [5] is -2.7e-05 (inactive). In addition, the slope in assay [6] is 0.00355 (inactive).
`O=C(NC1(C(F)(F)F)Oc2ccc(Cl)cc2O1)N1CCC2(CC1)OCCO2` (stereo not given) showed a cell count in assay [1] of 676. In addition, the inhibition in assay [1] is -22.3% (inactive); in assay [3], -97.5% (inactive); in assay [7], 8.96% (inactive); in assay [8], 38.5% (inactive). For the same compound, the inhibition of aggregation in assay [2] was -18.5% (inactive). The figures for the nuclei count in assay [2] and in assay [3] were 114% and 108%, respectively. The fluorescence slope in assay [4] was -0.513 (inactive). For the same compound, the NADPH fluorescence slope in assay [5] is -9.9e-05 (inactive). Further, in assay [6], the slope was 0.00493 (inactive).
In assay [1], `O=c1[nH]c(=O)n(CCc2ccc(F)cc2)c(O)c1C=NCCCn1ccnc1` came in with a cell count of 544. In addition, the inhibition in assay [1] was 2.2% (inactive); in assay [3], 2.2% (inactive); in assay [7], 13.3% (inactive); in assay [8], 24% (inactive). Besides, the inhibition of aggregation in assay [2] was -7.2% (inactive). Further, the nuclei count came to 110% in assay [2] and 102% in assay [3]. Also, the fluorescence slope in assay [4] is -0.589 (inactive). Moreover, the NADPH fluorescence slope in assay [5] was -3.2e-05 (inactive). Further, the slope in assay [6] was 0.00323 (inactive).
`Cc1ccc(C)c(NC(=O)CSc2nnc([C@@H](N)Cc3c[nH]c4ccccc34)o2)c1` showed a cell count in assay [1] of 282. Besides, the inhibition in assay [1] was 9.5% (inactive); in assay [3], -8.3% (inactive); in assay [7], 9.6% (inactive); in assay [8], 24.2% (inactive). Moreover, in assay [2], the inhibition of aggregation is -6.6% (inactive). The nuclei count amounted to 103% in assay [2] and 92.8% in assay [3]. In addition, in assay [4], the fluorescence slope is -0.428 (inactive). The NADPH fluorescence slope in assay [5] was -1.2e-05 (inactive). The slope in assay [6] is 0.00513 (inactive).
Turning to `O=C(c1ccncc1)C12CN3CN(CN(C3)C1)C2`, in assay [1], the cell count turned out to be 459. Also, the inhibition in assay [1] is 4.5% (inactive); in assay [3], -155% (inactive); in assay [7] it was 10% (inactive); in assay [8], 30.7% (inactive). In assay [2], the inhibition of aggregation was 15.7% (inactive). For the same compound, the nuclei count in assay [2] amounted to 104%; in assay [3], 98.1%. Also, the fluorescence slope in assay [4] is -0.409 (inactive). Further, in assay [5], the NADPH fluorescence slope was -3.9e-05 (inactive). Besides, the slope in assay [6] was 0.00372 (inactive).
As to `CCN(CC)CCN=Cc1c(O)n(CCC2=CCCCC2)c(=O)[nH]c1=O`, the cell count in assay [1] amounted to 677. Further, the inhibition was -6% (inactive) in assay [1], 5.2% (inactive) in assay [3], -53.3% (inactive) in assay [7] and -117% (inactive) in assay [8]. Also, in assay [2], the inhibition of aggregation was -1.5% (inactive). For the same compound, the nuclei count in assay [2] is 94.9%; in assay [3], 104%. The fluorescence slope in assay [4] is -0.618 (inactive). Besides, in assay [5], the NADPH fluorescence slope was -1.2e-05 (inactive). Moreover, the slope in assay [6] is 0.00557 (inactive).
